# Assay results as given in the supplement of paper PMC8728848.
# This excerpt belongs to a sample that is enriched for the strongest signals.
# Experiments:
# Experiment in all cases: glycan array binding signal (z-score within array); higher = stronger binding
# Details in all cases: glycan notation: IUPAC condensed, linker removed
# Gal(a1-4)GlcNAc = tested on: Gal(a1-4)GlcNAc
# How it was run: (§1)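 Negative Z-scores can be read as non-binding. The Z-score is calculated within each array and then averaged across arrays of one protein sequence at different concentrations or buffers and across linkers. Arrays, 3228 in all, were curated from the Consortium for Functional Glycomics database and kept only where the protein sequence was available.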
# Gal(a1-3)Gal = tested on: Gal(a1-3)Gal
# How it was run: as §1
# Gal(a1-4)Gal(b1-4)GlcNAc = tested on: Gal(a1-4)Gal(b1-4)GlcNAc
# How it was run: as §1
# Gal(a1-3)Gal(b1-4)GlcNAc = tested on: Gal(a1-3)Gal(b1-4)GlcNAc
# How it was run: as §1
# [1] = tested on: Gal(a1-3)Gal(b1-4)GlcNAc(b1-3)GalNAc
# How it was run: as §1
# [2] = tested on: Gal(a1-3)[Gal(a1-4)]Gal(b1-4)GlcNAc
# How it was run: as §1
# [3] = tested on: Gal(a1-3)Gal(b1-4)[Fuc(a1-3)]GlcNAc(b1-2)Man(a1-3)[Gal(a1-3)Gal(b1-4)[Fuc(a1-3)]GlcNAc(b1-2)Man(a1-6)]Man(b1-4)GlcNAc(b1-4)GlcNAc
# How it was run: as §1
# [4] = tested on: Gal(a1-3)Gal(b1-4)[Fuc(a1-3)]GlcNAc
# How it was run: as §1
# [5] = tested on: Gal(a1-3)Gal(b1-4)GlcNAc(b1-6)GalNAc
# How it was run: as §1
# Gal(a1-4)Gal(b1-4)Glc = tested on: Gal(a1-4)Gal(b1-4)Glc
# How it was run: as §1
substance,measurement,setting,value
AgI/IIC123-GFP (Streptococcus mutans),glycan array binding signal (z-score),Gal(a1-4)GlcNAc,0.706
LcI (Legionella pneumophila),glycan array binding signal (z-score),Gal(a1-3)Gal,-0.38
same,glycan array binding signal (z-score),Gal(a1-4)Gal(b1-4)GlcNAc,-0.363
"SpGH101 (Streptococcus pneumoniae), Q8DR60",glycan array binding signal (z-score),Gal(a1-3)Gal(b1-4)GlcNAc,-0.162
"BambL (Burhholderia ambifaria), Q0B4G1",glycan array binding signal (z-score),[1],-0.314
same,glycan array binding signal (z-score),[2],-0.316
AgI/II Vhelical-GFP (Streptococcus mutans),glycan array binding signal (z-score),[3],-0.151
same,glycan array binding signal (z-score),[4],-0.245
"Wza (Escherichia coli), P0A930",glycan array binding signal (z-score),[5],3.84
Actinohivin (Actinomycete K97),glycan array binding signal (z-score),Gal(a1-3)Gal(b1-4)GlcNAc,-0.163
same,glycan array binding signal (z-score),[3],0.092
Epa22,glycan array binding signal (z-score),Gal(a1-4)Gal(b1-4)Glc,-0.375
same,glycan array binding signal (z-score),Gal(a1-4)GlcNAc,10.5
